# According to PubChem BioAssay (NCI):
# This is part of a sample that, as a whole, favours compounds with a hit. Of some 79,000 tested, about 15% had one in any assay. Unmarked numbers belong to inactive results. The source made the active and inactive calls. Cut-off read from the data, not from the text of the source: active = growth inhibition above about 70%; inactive = the rest.
# Assay: NCI Yeast Anticancer Drug Screen. Data for the CLN2oe strain (AID 163);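 note: 0% = growth of vehicle-only control cultures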
# Settings: S. cerevisiae CLN2oe strain, active compounds read high
# Protocol: Growth inhibition of yeast strains with defined genetic alterations is measured as a screen for potential anti-cancer activity. Selected strains with alterations in DNA damage repair or cell cycle control were exposed to compounds and growth inhibition was measured relative to vehicle treated controls. The strain used in this assay is CLN2oe
Structure (SMILES),growth inhibition (at 1.2 µM),growth inhibition (at 3.7 µM),growth inhibition (at 11.0 µM),growth inhibition (at 33.0 µM),growth inhibition (at 100.0 µM)
O=C1NC(SSC2=NNC3(C(=O)N2)c2ccccc2-c2ccccc23)=NNC12c1ccccc1-c1ccccc12,4%,1%,1%,5%,2%
CCCC/C=C/C(C)(C(=O)OCC)C(=O)OCC,-3%,-7%,-8%,-1%,12%
Nc1cc(N)c(N=Nc2cccc3c(S(=O)(=O)O)cccc23)cc1N=Nc1cc([N+](=O)[O-])ccc1O,4%,16%,-4%,-7%,-3%
c1ccc(CCN2CCc3ccccc3C2)cc1,-3%,-9%,12%,28%,41%
CCOC(=O)COc1c(OC)cc(C2C3=C(COC3=O)Oc3cc4c(cc32)OCO4)cc1OC (stereo not given),-2%,-3%,5%,2%,10%
COc1cc(C2c3cc4c(cc3OC(OC(C)=O)C2C)OCO4)cc(OC)c1OC (stereo not given),-7%,-7%,-18%,-13%,72% (active)
CSc1nc(C)c(CCOC(C)=O)c(N=P(c2ccccc2)(c2ccccc2)c2ccccc2)n1,18%,10%,0%,3%,77% (active)
C[C@]12CC[C@H](O)CC1=CC[C@@H]1C2CC[C@]2(C)C(=O)NC(=O)CC12 (stereo not given in full),-36%,-45%,-48%,67%,91% (active)
